Compound activity deposited in PubChem BioAssay by Sanford-Burnham Center for Chemical Genomics.
CYP2C9 act: increases human cytochrome P450 2C9 activity. activation factor at 5 µM. 96,000 compounds, 1.4% hits. AID 1024. recombinant CYP2C9, luciferin-H conversion, luminescence; stronger effect = higher value; factor 1 = untreated enzyme, 0 = blocked. P11712;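 active means activation factor of 2 or more for CYP2C9 at a 5 µM dose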;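 further: 0 = sulfaphenazole-blocked wells and 1 = vehicle-only wells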
Target sequence (P11712 whole entry, looked up): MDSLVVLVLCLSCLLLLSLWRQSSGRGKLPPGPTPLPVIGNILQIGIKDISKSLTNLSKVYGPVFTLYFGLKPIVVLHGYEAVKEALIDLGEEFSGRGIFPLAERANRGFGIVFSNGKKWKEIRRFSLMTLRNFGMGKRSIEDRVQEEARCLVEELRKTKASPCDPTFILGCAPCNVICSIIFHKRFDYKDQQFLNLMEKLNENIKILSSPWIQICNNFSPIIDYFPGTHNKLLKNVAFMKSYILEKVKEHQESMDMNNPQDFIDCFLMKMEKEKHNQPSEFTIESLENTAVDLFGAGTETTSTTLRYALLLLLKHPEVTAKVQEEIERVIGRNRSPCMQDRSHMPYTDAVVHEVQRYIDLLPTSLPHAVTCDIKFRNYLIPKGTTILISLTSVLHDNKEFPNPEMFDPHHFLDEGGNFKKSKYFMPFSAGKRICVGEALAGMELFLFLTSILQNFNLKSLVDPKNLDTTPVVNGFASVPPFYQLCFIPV
CYP2C19 inhib: inhibitors of human CYP2C19; CYP2C19 Supersomes, luciferin-H EGE luminescence, 30 min; inhibition, % at 5 µM; 96,000 compounds, 21% hits; AID 778;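 active means CYP2C19 inhibition above a set limit at 5 µM in the primary screen, cut at about 50% in these data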;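 further: plate controls were negative control wells for no effect and 2.5 mM tranylcypromine positive control for full effect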
CYP2C19 act: activators of human cytochrome P450 2C19 | activation factor at 5 µM | recombinant CYP2C19, luciferin-H EGE luminescence; stronger effect = higher value; 0 = fully inhibited enzyme, 1 = untreated enzyme | 96,000 tested, under 10 active | P33261;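 active means activation factor of at least 2 at 5 µM in the primary screen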;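 further: 0 = wells with 2.5 mM tranylcypromine and 1 = vehicle-only wells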
CYP2C9 inhib: blocks human cytochrome P450 2C9; P11712; CYP2C9 Supersomes, luciferin-H conversion, luminescence; 96,000 compounds, 20% hits; inhibition, % at 5 µM;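 active means blocking of liver enzyme CYP2C9 beyond about 50% at 5 µM, limit read from the data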
An asterisk follows results filed as active. An excerpt weighted towards active compounds, which were near 31% of everything screened.

O=C(CN1CCN(c2ccccc2)CC1)N1CCc2[nH]c3ccccc3c2C1 was read as CYP2C9 act 0.5, CYP2C19 inhib 34.1, CYP2C19 act 0.7 and CYP2C9 inhib 45.7.
For CC1(C)N=C(N)NC(Nc2cccc(Br)c2)=N1 the results were CYP2C9 act 1, CYP2C19 inhib 18.1, CYP2C19 act 0.8 and CYP2C9 inhib 2.8.
`CC(C)Oc1cc(O)c2c(=O)c(-c3ccc(O)cc3)coc2c1` gave CYP2C9 act 0, CYP2C19 inhib -9.0, CYP2C19 act 1.1 and CYP2C9 inhib 96.5*.
`Clc1ccc(CSc2nnc([C@@H]3CCCN3)o2)cc1Cl` gave CYP2C9 act 0.6, CYP2C19 inhib 99.6*, CYP2C19 act 0 and CYP2C9 inhib 35.2.
COc1cccc(NC(=O)Cn2nc(Cc3cccnc3)c3ccccc3c2=O)c1 was read as CYP2C9 act 0.4, CYP2C19 inhib 21.3, CYP2C19 act 0.8 and CYP2C9 inhib 59.1*.
Screening CCOC(=O)c1[nH]c(C)c(CN(CCc2ccccc2)S(C)(=O)=O)c1C returned CYP2C9 act 0.4, CYP2C19 inhib 30.8, CYP2C19 act 0.7 and CYP2C9 inhib 55.7*.
Screening CCCCC(=O)N1CCCC(c2nc3c(nnn3Cc3cc(C)ccc3C)c(=O)[nH]2)C1 (stereo not given) returned CYP2C9 act 0.1, CYP2C19 inhib 66.8*, CYP2C19 act 0.3 and CYP2C9 inhib 86.7*.
CC(C)[C@H](NC(=O)c1ccco1)C(=O)OCC(=O)N1CCc2ccccc21 was read as CYP2C9 act 0.1, CYP2C19 inhib 41.0, CYP2C19 act 0.6 and CYP2C9 inhib 86.8*.
CC1CCCN(C(=O)CCS(=O)(=O)Cc2ccccc2)C1 (stereo not given) was read as CYP2C9 act 1.1, CYP2C19 inhib 13.2, CYP2C19 act 0.9 and CYP2C9 inhib -11.1.
`CCN(CC)c1nc2n(c(=O)n1)CCN2CC` gave CYP2C9 act 1.1, CYP2C19 inhib -6.2, CYP2C19 act 1.1 and CYP2C9 inhib -8.0.
Screening CCOC(=O)c1c(NC(=O)C(F)(OC)C(F)(F)F)sc(C(=O)N2CCCCC2)c1C (stereo not given) returned CYP2C9 act 0.2, CYP2C19 inhib 23.7, CYP2C19 act 0.8 and CYP2C9 inhib 76.3*.
C/C(=N\N=C(/N)SC1CC(=O)N(c2ccc(Br)cc2)C1=O)c1cccs1 (stereo not given) was read as CYP2C9 act 0.5, CYP2C19 inhib 13.4, CYP2C19 act 0.9 and CYP2C9 inhib 48.2.
COc1ccc(C=O)cc1COc1c(F)c(F)cc(F)c1F was read as CYP2C9 act 0.6, CYP2C19 inhib 60.0*, CYP2C19 act 0.4 and CYP2C9 inhib 43.8.
CNc1oc(Cc2ccccc2)nc1S(=O)(=O)c1ccccc1 was read as CYP2C9 act 1.2, CYP2C19 inhib 0.5, CYP2C19 act 1 and CYP2C9 inhib -19.7.
`c1ccc(-c2csc(Nc3cccnc3)n2)nc1` gave CYP2C9 act 0.3, CYP2C19 inhib 67.3*, CYP2C19 act 0.3 and CYP2C9 inhib 68.3*.
Screening CCOc1ccc(C(=O)Nc2c3c(nn2C(C)(C)C)CSC3)cc1OCC returned CYP2C9 act 0.8, CYP2C19 inhib 11.8, CYP2C19 act 0.9 and CYP2C9 inhib 18.1.
`O=C(Cn1cccc1C(=O)c1ccccc1)NCc1ccc2c(c1)OCO2` gave CYP2C9 act 0.7, CYP2C19 inhib 54.7*, CYP2C19 act 0.5 and CYP2C9 inhib 33.9.
For Cc1cc2oc(=O)cc(CN3CCC(C)CC3)c2cc1Cl the results were CYP2C9 act 0.9, CYP2C19 inhib 85.2*, CYP2C19 act 0.1 and CYP2C9 inhib 10.3.
`COc1cccc(C2(O)CCN(C(=O)C3CCC3)CC2)c1` gave CYP2C9 act 0.5, CYP2C19 inhib 64.3*, CYP2C19 act 0.4 and CYP2C9 inhib 47.3.
`COC(CN1C(=O)C(O)=C(C(C)=O)C1c1ccccn1)OC` (stereo not given) gave CYP2C9 act 0.8, CYP2C19 inhib 7.4, CYP2C19 act 0.9 and CYP2C9 inhib 15.0.
For Cc1nn(Cc2ccccc2)c(C)c1C(=O)OCC(=O)c1cc(C)n(C2CC2)c1C the results were CYP2C9 act 1.4, CYP2C19 inhib 26.1, CYP2C19 act 0.7 and CYP2C9 inhib -41.0.
For O=C(c1ccncc1)N(Cc1ccccc1)Cc1nc2ccccc2c(=O)[nH]1 the results were CYP2C9 act 0.1, CYP2C19 inhib 55.7*, CYP2C19 act 0.4 and CYP2C9 inhib 92.7*.
Screening COC(=O)CN1C(c2ccccc2)=Nc2ccc(Cl)cc2C1c1ccccc1 (stereo not given) returned CYP2C9 act 0.8, CYP2C19 inhib 25.2, CYP2C19 act 0.7 and CYP2C9 inhib 20.3.
`O=C(NC1CCS(=O)(=O)C1)c1ccc(-c2ccc(Br)cc2)o1` (stereo not given) gave CYP2C9 act 0.9, CYP2C19 inhib 22.2, CYP2C19 act 0.8 and CYP2C9 inhib 8.7.
`COc1ccc(C)cc1NC(=O)C(C)N(c1ccc(C)cc1)S(C)(=O)=O` (stereo not given) gave CYP2C9 act 0.4, CYP2C19 inhib 44.3, CYP2C19 act 0.6 and CYP2C9 inhib 55.6*.
For O=C(CSC1=NC(=O)C(Cc2ccccc2)C(=O)N1)NC1CCCCC1 (stereo not given) the results were CYP2C9 act 0.8, CYP2C19 inhib 29.8, CYP2C19 act 0.7 and CYP2C9 inhib 25.0.
Screening CCn1c2ccccc2c2cc(NC(=O)CCCN3C(=O)CCC3=O)ccc21 returned CYP2C9 act 1.9, CYP2C19 inhib 49.3, CYP2C19 act 0.5 and CYP2C9 inhib -89.3.
For O=C(Cn1nc(Cl)nc1Cl)c1cc2ccccc2oc1=O the results were CYP2C9 act 0.4, CYP2C19 inhib 12.8, CYP2C19 act 0.9 and CYP2C9 inhib 61.8*.
`CCOC(=O)c1ccc(N2C(=O)CC(Sc3nnc(C)s3)C2=O)cc1` (stereo not given) gave CYP2C9 act 1.1, CYP2C19 inhib -1.7, CYP2C19 act 1 and CYP2C9 inhib -5.7.
Screening Cc1cc2oc(=O)cc(CN3CCN(Cc4ccccc4)CC3)c2cc1Cl returned CYP2C9 act 1.1, CYP2C19 inhib 22.7, CYP2C19 act 0.8 and CYP2C9 inhib -14.8.
CNC(=O)C1C2C=CC3(O2)C1C(=O)N(C1CC1)C3C(=O)NCc1ccc(OC)cc1 (stereo not given) was read as CYP2C9 act 1.3, CYP2C19 inhib -16.0, CYP2C19 act 1.2 and CYP2C9 inhib -26.0.
For CC(C)COC(=O)n1ccc(C(=O)N2CCCCC2)n1 the results were CYP2C9 act 0.9, CYP2C19 inhib 16.9, CYP2C19 act 0.8 and CYP2C9 inhib 8.2.
For CCOC(=O)/C=c1\s/c(=C\c2c(OCC)ccc3ccccc23)c(=O)n1CC(=O)NCC1CCCO1 (stereo not given) the results were CYP2C9 act 0.3, CYP2C19 inhib 93.3*, CYP2C19 act 0.1 and CYP2C9 inhib 69.8*.
